Screening results: PubChem BioAssay, several laboratories
HIF-2a inh = HIF-2a inhibition; inhibition, % at 18.8 µM; 786-0 RCC cells HIF-2a reporter, luciferase luminescence, overnight; hit rate 0.72% among 360,000;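 active = inhibition of the luminescence signal of 40% or more relative to plate controls, in a single-dose primary screen at 18.75 µM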
TWEAK-Fn14 inh = blocks TWEAK-Fn14 interaction in a reporter cell assay | inhibition, % at 10 µM | hit rate 2% among 360,000 | TWEAK-stimulated Fn14 reporter cells, luciferase luminescence, 8 h | AID 1159606; in the data active = inhibition above about 50%
TROY NFkB inh = blocks TROY-dependent signaling in reporter cells. Q293 LMP1-TROYcd NF-kB luciferase reporter, 4 h. hit rate 0.98% among 360,000. inhibition, % at 10 µM. AID 1347056;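 active = compounds whose plate-normalised and pattern-corrected inhibition of the luciferase reporter signal at the single screening dose is 50% or more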
aSyn 5UTR inh = 5' untranslated region of α-synuclein, MLPCN primary screen | alpha-synuclein 5'UTR reporter, inhibitor activity | inhibition, % (tested at 7.5 µM) | hit rate 0.82% among 300,000 | AID 1813; in the data active = inhibition above about 60%; inconclusive = no clear call, values can overlap the other calls;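 note: H4 neuroglioblastoma cells stably carrying SNCA 5'UTR luciferase fusion; 0% = DMSO wells and 100% = positive control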
TRAIL sens C8 = sensitizes caspase-8 expressing cells to TRAIL; NB7+C8 cells + TRAIL, ATPlite viability luminescence; inhibition (viability loss, TRAIL sensitization), % at 10 µM; hit rate 1% among 360,000;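 active = compounds causing at least 50% loss of cell viability in the single-dose screen, relative to plate controls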
HSP90 inh = HSP90 refolding inhibition in rabbit reticulocyte lysate. inhibition, % at 5.6 µM. luciferase refolding luminescence, 3 h. hit rate 0.91% among 290,000;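 active = inhibition above the screen-wide mean plus 3 SD, computed separately per campaign, cut at about 16% in these data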;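 note: 0% = DMSO wells and 100% = 60 µM geldanamycin wells; inhibitors lower the luminescence because luciferase stays unfolded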
The depositor's hits bear a star; ? = inconclusive; . = no result shown. Compounds with a hit are over-represented: about 3.9% of the library has one in this group of screens.

SMILES	HIF-2a inh	TWEAK-Fn14 inh	TROY NFkB inh	aSyn 5UTR inh	TRAIL sens C8	HSP90 inh
CCOc1ccc(/C=C2/SC(=S)N(n3c(C)ccc3C)C2=O)cc1	-5.9	-1.4	-19.1	15.0	50.5*	0.8
COc1cccc(C2=Cc3ccc(F)cc3C(CC(C)=O)N2c2ccc(C#CC3(O)CCCCC3)cc2)c1 (configuration not stated)	5.7	65.0*	-4.1	.	13.2	.
O=C(CSc1nnc2ccc(-c3ccc(Br)cc3)nn12)NCC1CCCO1 (configuration not stated)	11.7	-1.6	4.3	14.9	8.8	.
CCOC(=O)c1cnc(-n2nc(C)cc2C)nc1NNc1nc(C)cc(C)n1	0.8	17.6	-5.8	-17.2	-7.1	-1.8
CCc1nc(Nc2cccc(O)c2)c2oc3ccccc3c2n1	10.2	70.0*	75.7*	-13.1	7.8	1.9
COc1ccc(-c2cc3ccc(OCC(=O)NCC4CCC(C(=O)O)CC4)cc3oc2=O)cc1 (configuration not stated)	-128.2	-2.0	-75.6	-32.3	58.9*	-0.5
Cc1nn(S(=O)(=O)c2cccs2)c(C)c1Sc1ccc([N+](=O)[O-])cc1	-1.8	50.3*	34.9	8.0	22.2	-1.9
COc1ccc(C)cc1Nc1nc(N)c2ccccc2n1	-145.9	-15.9	-42.0	-101.7	-4.9	4.6
COC(=O)c1cc(NCc2c(F)cccc2Cl)ccc1N1CCOCC1	21.3	15.7	-7.2	2.3	1.0	-5.5
COc1c(C)cccc1C(=O)NC(=S)Nc1ccccc1N1CCCC1	-180.4	56.5*	67.6*	-13.5	-7.9	-1.7
COc1ccccc1-c1ccc2c(c1)C(C)(Cc1ccc(Cl)c(Cl)c1)C(=O)N2 (configuration not stated)	-20.6	17.9	1.6	.	-8.0	.
COC(=O)c1sc(N)nc1CCNC(=O)OC(C)(C)C	0.4	.	.	.	5.6	.
N=c1oc2ccccc2cc1C(=O)Nc1ccc(F)cc1	-214.8	61.6*	-80.6	-153.7	12.5	0.9
Clc1ccc(-c2nc3ccccn3c2CN2CCCCC2)cc1	-2.7	83.4*	54.6*	-101.4	-3.8	1.8
COc1ccc(O)c(/C=N/NC(=S)Nc2cccnc2)c1	-105.8	-17.1	-30.9	-14.0	65.3*	-1.3
O=C1/C(=C/c2ccc(O)cc2)COc2ccccc21	-31.3	65.6*	14.5	-27.8	34.5	-6.6
Cc1noc(C)c1S(=O)(=O)N(C)C[C@H]1OCc2cnnn2CCCC(=O)N([C@@H](C)CO)C[C@H]1C	8.1	14.9	-5.7	.	3.8	.
CCCOc1ccc(C(=O)Nc2ccc(Cl)cn2)cc1	-171.3	56.7*	10.2	-33.2	31.6	12.6
O=C1C(Oc2ccccc2)C(c2cccs2)N1Cc1ccc2c(c1)OCO2 (configuration not stated)	27.1	-1.8	29.5	39.5	3.4	0.8
CCc1ccc(-c2ccc(SCC(=O)Nc3nnc(C)s3)nn2)cc1	-203.7	-5.5	-40.3	-83.3	75.5*	-0.1
Cc1nn(C(C)C(=O)N2CCc3ccccc3C2)c(=O)c2cc3occc3n12 (configuration not stated)	9.2	3.7	21.6	-7.3	-2.9	4.4
Cc1ccc(C)c(/C=C/C(=O)c2ccccc(=O)c2O)c1	71.7*	32.5	5.2	46.5	18.7	2.6
COC(=O)c1cc2c(n1S(=O)(=O)c1ccc(C)cc1)C(=O)C(=O)c1[nH]cc(C(=O)OCc3ccccc3)c1-2	33.0	103.4*	64.8*	.	93.3*	.
CCCCOc1ccccc1NC(=O)Cn1c(-c2nonc2N)nc2ccccc21	9.1	-24.3	7.4	124.2*	31.0	-2.7
c1ccc2scnc2c1	9.6	-5.3	4.8	.	-8.8	.
SMILES	HIF-2a inh	TWEAK-Fn14 inh	TROY NFkB inh	aSyn 5UTR inh	TRAIL sens C8	HSP90 inh
Oc1ccccc1C=Nc1cccc2ccccc12	17.6	69.3*	66.4*	4.9	11.3	11.3
Cc1cccc(OCC(=O)Nc2ccccc2N2CCCCC2)c1	15.5	9.6	-1.7	3.1	4.0	1.6
COc1ccccc1N1CCN(C(=O)CSc2ncnc3scc(-c4ccccc4)c23)CC1	12.1	44.0	19.3	8.2	-5.2	-2.7
O=C(/C=C/c1ccc2c(c1)OCCCO2)c1ccc2ccccc2c1O	-225.8	32.7	61.1*	-157.8	5.4	-3.6
O=C(Nc1ccc(Cl)cc1)Nc1cccc2nsnc12	-308.9	55.9*	29.3	-125.8	-5.1	-2.2
O=C(Nc1nnc(-c2ccccc2Cl)o1)c1ccc(S(=O)(=O)N2CCCCCC2)cc1	.	.	.	59.3	.	5.2
CCc1cc(Br)ccc1NC(=S)NCCc1ccccc1	-3.1	-7.2	-20.1	.	-27.6	-2.3
CCCCC(=O)NC(c1ccccc1Cl)c1ccc2cccnc2c1O (configuration not stated)	12.6	1.9	6.9	83.4*	4.8	10.1
CC(C)(C)n1nnnc1C(c1ccccc1)N1CCN(CCN2CCOCC2)CC1 (configuration not stated)	0.0	-6.0	15.2	.	3.8	.
CN1C(=O)CC(c2ccco2)Sc2ccccc21 (configuration not stated)	-92.5	2.3	-32.3	-22.0	-0.6	-2.3
CC[N+](CC)=N/N=C1\C=CC[N+]([O-])=C1	6.1	1.2	1.5	.	-2.1	.
Cc1cccc(C)c1NC(=O)CN1C(=O)C2CC=CCC2C1=O (configuration not stated)	12.2	7.7	-18.6	.	0.2	.
C=CC(=O)N1C/C(=C/c2ccccc2)C(=O)/C(=C\c2ccccc2)C1	91.4*	104.7*	73.3*	.	92.2*	.
CCOC(=O)C1CCN(C(=O)c2sc3nc(-c4ccccc4)cn3c2C)CC1	-23.3	4.1	1.5	-35.4	0.3	0.5
O=C(Cc1ccc2ccccc2c1)NC(Cc1ccccc1)C(=O)O (configuration not stated)	-2.5	9.5	4.5	.	-13.6	.
COC(=O)c1ccc(Nc2cc(C)nc3ccccc23)cc1	18.4	-8.5	13.2	64.7*	11.0	2.7
COC(=O)c1cnn(-c2cc(Oc3cccc(C)c3)ncn2)c1N	-61.1	91.0*	.	-138.0	8.5	5.8
CC(=O)c1cccc(NC(=O)c2cc(-c3ccco3)nc3ccccc23)c1	1.9	65.5*	19.4	-19.9	4.3	0.1
C[C@@H]1CN([C@H](C)CO)C(=O)c2cc(-c3ccccc3)cnc2O[C@@H]1CN(C)C(=O)C1CCOCC1	7.3	-9.3	-3.8	.	8.0	.
Nc1ncnc2c1ncn2[C@@H]1O[C@H](C(=O)N[C@H](CO)Cc2ccc(O)cc2)[C@@H](O)[C@H]1O	4.7	7.5	12.3	.	19.9	.
Cc1ccc(S(=O)(=O)N2CCC(C(=O)OCC(=O)N3C(C)CCCC3C)CC2)cc1C (configuration not stated)	18.0	-10.1	1.7	.	6.0	.
CC1=NOC(=O)/C1=C/c1ccc(-c2ccc(Cl)cc2)o1	-114.3	73.5*	77.7*	.	5.6	2.0
